Rows were chosen to be rich in hits. Some 2.8% of all compounds tested hit in one or more screens of this group.
ATXN2 expr inh: reduces ATXN2 reporter expression in HEK-293 cells; Potency, µM (titrated, usually from 57 µM), inactives show at the top dose activity change, negative = inhibition, actives largely listed as inhibitors; HEK-293 ATXN2-luciferase reporter, luminescence, 24 h; hit rate 0.72% among 360,000; note: % is set by controls: 0 for no effect and ±100 for the full control effect; nearly all actives have a fitted effect of over 55% in size
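ATXN2-luciferase reporter cells (luciferase flanked by upstream and downstream ATXN2 gene portions) were treated 24 h at 37 °C with compounds at up to 57 uM. SteadyGlo luminescence gave expression; GF-AFC fluorescence gave viability.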
HttQ103 aggreg: reduces HttQ103-GFP aggregates in PC12 cells; hit rate 1.1% among 220,000; PC12 HttQ103-GFP aggregates, Acumen cytometry, 40 h; Potency, µM (doses to about 46.1 µM), without a hit: at the top dose activity change, negative = inhibition, actives largely listed as inhibitors; note: % is set by controls: 0 for no effect and ±100 for the full control effect; nearly all actives have a fitted effect of over 60% in size
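Read-out: GFP aggregate count by laser scanning cytometer (488 nm excitation, 500-530 nm emission, 1–25 µm objects >6 SD above background). Cells: PC12, inducible HTTex1-Q103-GFP, 100 nM tebufenozide; compounds titrated.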
HepG2 tox-1: counter-screen for TGF-b inhibitors: cytotoxicity in HepG2 cells. Potency, µM (doses to about 46.1 µM), inactives show top-dose activity change, negative = cytotoxicity, usual class: cytotoxic. HepG2 CAGA-GFP viability, ATP luminescence, 18 h. hit rate 0.76% among 410,000
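CellTiter-Glo luminescence gave cytotoxicity after 18 hours at 37 degrees C. The cells were HepG2 CAGA-GFP in 1% FBS DMEM, stimulated with 500 pg/mL TGF-beta after compound addition. %Activity was normalised to no-cell wells (complete cell-killing) and DMSO (no toxicity), and curves were fitted and classified.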
TGFb inhibitor: inhibitors of TGF-b signaling | AID 588855 | Potency, µM (doses to about 46.1 µM), for inactives: at the highest dose activity, negative = inhibition, actives largely listed as inhibitors | HepG2 CAGA-GFP TGF-b/SMAD3 reporter, GFP fluorescence, 18 h; TGF-beta stimulated, 500 pg/mL final | hit rate 1.2% among 410,000; note: % is set by controls: 0 for no effect and ±100 for the full control effect; nearly all actives have a fitted effect of over 65% in size
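GFP signal (ex488/em500-530) from TGF-beta-stimulated HEPG2 CAGA-GFP cells, 500 pg/mL final, 18 h at 37 degrees C in DMEM plus 1% FBS, normalized to unstimulated and DMSO-stimulated controls.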
HTT cytoprotect: Huntington cell model cytoprotection by ATP luminescence | PC12 HTT-Q103 induced, cytoprotection, ATP luminescence, 40 h | Potency, µM (top dose mostly 56.4 µM), inactives show cytoprotection (ATP increase), most hits filed as activators | hit rate 0.14% among 230,000; note: % of control where 0% means no effect; nearly all actives have a fitted effect of over 45% in size
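Compounds added alongside 100 nM tebufenozide, which induces toxic Q103 huntingtin exon 1-GFP in stable PC12 cells; surviving cells quantified by luminescent ATP measurement. Medium: phenol red-free DMEM, 5% equine and 5% calf serum.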
ATXN viability: cell viability loss in ATXN counter-screen; Potency, µM (titrated, usually from 56.7 µM), usual class: cytotoxic; S2 cells (HEK-293 line with an ATXN2-luciferase reporter) viability, CellTiter-Fluor protease fluorescence, 24 h; hit rate 0.49% among 400,000; AID 651635; note: nearly all actives have a fitted effect of over 40% in size
TGFb confirm: TGF-b pathway inhibition, cherry-pick retest | shares compounds with TGFb inhibitor | HepG2 CAGA-GFP TGF-b reporter, GFP fluorescence, 18 h; cells stimulated with TGF-beta, 500 pg/mL | Potency, µM (top dose mostly 46.1 µM), without a hit: at the highest dose activity, negative = inhibition, most hits filed as inhibitors | hit rate 63% among 1,600; note: % is set by controls: 0 for no effect and ±100 for the full control effect; nearly all actives have a fitted effect of over 65% in size
HepG2 tox-2: toxic to HepG2 cells in TGF-b counterscreen; Potency, µM (highest dose often 46.1 µM), without a hit: at the top dose activity, negative = cytotoxicity, most hits filed as inhibitors; HepG2 CAGA-GFP viability, ATP luminescence, 18 h; cells stimulated with TGF-beta, 500 pg/mL; shares compounds with TGFb inhibitor; hit rate 27% among 1,600; AID 720535; note: % is set by controls: 0 for no effect and ±100 for the full control effect; nearly all actives have a fitted effect of over 70% in size
TGFb CCL64 inh: blocks TGF-b signaling in CCL64 reporter cells | AID 720536 | CCL64 CAGA-GFP reporter, TGF-b stimulated, GFP fluorescence, 18 h | hit rate 41% among 1,600 | Potency, µM (series often up to 46.1 µM), for inactives: top-dose activity, negative = inhibition, most hits filed as inhibitors | shares compounds with TGFb inhibitor; note: nearly all actives have a fitted effect of over 65% in size
COP TGFb inh: TGF-b inhibition validated with COP promoter | shares compounds with TGFb inhibitor | HepG2 COP-GFP TGF-b reporter, GFP fluorescence, 18 h; cells stimulated by added recombinant TGF-beta | Potency, µM (series often up to 46.1 µM), for the others: at the highest dose activity, negative = inhibition, most hits filed as inhibitors | hit rate 3% among 1,600; note: nearly all actives have a fitted effect of over 70% in size
Starred values were filed as active, the others as inactive; i = inactive; ? = inconclusive; · = not tested or not shown; [ ] = another dose, or the depositor's remark. Calls come from the whole dose curve; as a rule, active = well fitted curve in the direction sought with a large enough effect; inconclusive = small, poorly fitted or top-dose-only effect, or another doubt; inactive = no such curve, though single readings can be large; an effect the other way counts as inactive or inconclusive. Potency is the fitted concentration of half-maximal effect.

SMILES	ATXN2 expr inh	HttQ103 aggreg	HepG2 tox-1	TGFb inhibitor	HTT cytoprotect	ATXN viability	TGFb confirm	HepG2 tox-2	TGFb CCL64 inh	COP TGFb inh
NC(=O)CC(NC(=O)Cc1ccc(Br)cc1)c1ccc(N2CCN(c3ccccn3)CC2)c([N+](=O)[O-])c1 (stereo unspecified)	?	·	-58%	7.9µM*	·	?	?	?	0%	0%
O=c1c(Cc2ccc(Cl)cc2Cl)c(O)ccn1Cc1ccc(Cl)cc1	-12%	20µM*	1%	11µM*	-4%[10 µM]	i	?	?	?	24%
OC1(c2cccnc2)CCN(Cc2ccc3c(c2)CN(Cc2cccc(F)c2F)CCO3)CC1	·	·	·	·	·	i	·	·	·	·
CSc1nc(N)c2ncn([C@@H]3O[C@@H](COP(=O)(O)OP(=O)(O)O)[C@@H](O)[C@H]3O)c2n1	·	·	·	·	-11%[1.9 µM]	·	·	·	·	·
CC(C)C[C@H]1CN=C(Nc2ccccc2)N1CCc1cccc(F)c1	-31%	·	-26%	7.1µM*	·	i	5.8µM*	?	13µM*	54%
O=C(CCc1c[nH]c2ccccc12)N1CCC(n2c(C3CCCO3)nc3cc(C(F)(F)F)ccc32)CC1 (stereo unspecified)	·	·	·	·	·	i	·	·	·	·
COCC1CCCN(Cc2ccc3c(c2)CN(C(=O)c2ccc(-c4ccc(C)o4)cc2)CCO3)C1 (stereo unspecified)	·	·	·	·	·	i	·	·	·	·
O=C(Nc1cccc2ccccc12)c1ccc(F)cc1	·	·	9%	-11%	·	?	·	·	·	·
NC(=O)c1cccc2cc3ccccc3cc12	-15%	4%	7%	0%	-15%	·	·	·	·	·
Cc1ccccc1NC(=O)c1cc(C(=O)c2cc(Cl)ccc2O)cn(-c2ccccc2C)c1=O	-29%	16µM*	-35%	7.1µM*	34%[10 µM]	?	16µM*	?	13µM*	43%
CCOC(=O)c1c(NC(=O)CN2CCCCC2)sc2c1CCN(C(=O)OCC)C2	-29%	2%	-9%	11µM*	-37%	?	13µM*	?	18µM*	26%
C[C@@H]1CN([C@H](C)CO)C(=O)c2cc(NC(=O)Cc3ccccc3)ccc2O[C@H]1CN(C)Cc1ccc(Oc2ccccc2)cc1	?	·	-25%	11µM*	·	?	?	?	16µM*	83%
CCN(CC)c1ccc(CNc2ccc3c(c2)ncn3CC)cc1	-20%	·	-9%	1%	·	?	·	·	·	·
COc1cc(NC(=S)NCCC(c2ccccc2)c2ccccc2)c(OC)cc1Cl	-3%	12%	0%	?	-15%[10 µM]	i	·	·	·	·
O=C1C(Cl)=C(NCCCO)C(=O)c2ccccc21	-37%	?	-95%	?	-41%	i	·	·	·	·
OC[C@H](Cc1ccccc1)Nc1nc(Oc2ccc3c(c2)CCC3)nc2c1ncn2Cc1ccc(-c2ccccc2)cc1	139%	·	·	·	·	·	·	·	·	·
COC(=O)c1sc(NC(=O)c2cc(-c3ccccc3)nc3ccccc23)c(C#N)c1C	?	2.2µM*	-46%	5µM*	-44%	?	4.6µM*	?	3.3µM*	45%
CCOC(=O)Cc1nnc(NC(=O)Nc2ccccc2)s1	2%	-4%	3%	5%	10%[10 µM]	i	·	·	·	·
Cc1cc2ccc(Cl)nc2nc1C	·	·	1%	0%	·	·	·	·	·	·
COc1ccc(/C=C2/CSC/C(=C/c3ccc(OC)c(OC)c3)C2=O)cc1OC	5.6µM*	·	-3%	6.3µM*	·	4µM*	1.3µM*	3.3µM*	2.3µM*	9%
CCCCn1c(NCc2ccccc2O)nc2ccccc21	-12%	-14%	-9%	-16%	-18%	?	·	·	·	·
Cc1cc(O)c(C(C)C)cc1N=Nc1ccccc1C(=O)O	6%	24%[9.22 µM]	-51%	?	19%[10 µM]	?	·	·	·	·
O=C(Nc1cccc(NC(=O)c2cccs2)c1)c1ccc([N+](=O)[O-])o1	?	42%[9.22 µM]	22µM*	5.6µM*	26%[10 µM]	?	5.2µM*	21µM*	12µM*	?
CCNc1nc(NCC)n2c(SCC(=O)Nc3ccc(CC)cc3)nnc2n1	-5%	·	1%	2%	·	i	·	·	·	·
CC(=O)Nc1ccc(/C=C/c2ccccn2)cc1	·	·	-10%	-26%	·	·	·	·	·	·
SMILES	ATXN2 expr inh	HttQ103 aggreg	HepG2 tox-1	TGFb inhibitor	HTT cytoprotect	ATXN viability	TGFb confirm	HepG2 tox-2	TGFb CCL64 inh	COP TGFb inh
Nc1ccccc1C(=O)NC(=O)Nc1ccc(Oc2ncc(Br)cn2)c(Cl)c1	-9%	·	0%	?	·	?	?	-8%	5.8µM*	-18%
Cc1ccc(S(=O)(=O)Nc2cccc3c2O[C@H](CN(C)Cc2ccc(-c4ccccc4)cc2)[C@@H](C)CN([C@H](C)CO)C3=O)cc1	-23%	·	-23%	10µM*	·	?	16µM*	-4%	?	40%
CN(C)C(=O)c1cccc(-c2cc(NC=O)c3ncc(-c4ccc(F)cc4)n3c2)c1	0%	·	-15%	8.9µM*	·	i	5.2µM*	-13%	?	17%
Cc1cc(C)n(-c2cccc(C(=O)NCC3Cc4cc(Cl)cc(-c5cnccn5)c4O3)c2)n1 (stereo unspecified)	·	·	·	·	·	i	·	·	·	·
COCCNc1nc2cc(-c3cccc(C(F)(F)F)c3)sc2c(=O)n1C	8%	·	-4%	-4%	·	i	·	·	·	·
CC(=O)Nc1ccc(C(=O)OCC(=O)N(c2ccccc2)C2CCS(=O)(=O)C2)cc1 (stereo unspecified)	·	·	1%	-4%	·	?	·	·	·	·

Bioassay records from PubChem.
